Test results taken from PubChem BioAssay (Tox21).
Inconclusive results are not listed. Active and inactive are the calls of the source. Unless noted, calls come from the whole dose curve.

Experiments:
[1] = Nuclear factor erythroid 2-related factor 2/antioxidant responsive element (Nrf2/ARE) small molecule agonists: qHTS cell viability counter screen in human keratinocytes (AID 1919968; active = well fitted curve in the direction sought with a large enough effect in the repeat runs; an effect the other way counts as inactive or inconclusive; note: nearly all actives have a fitted effect of over 55% in size)
Method in brief: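 Measured as CellTiter-Fluor fluorescence, this readout tracks cytotoxicity in the same wells as the ARE-luciferase screen. HaCaT reporter cells (1,500/well) received compounds after a 5 h pre-incubation and were exposed for 23 h.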

[2] = Nuclear factor erythroid 2-related factor 2/antioxidant responsive element (Nrf2/ARE) small molecule agonists: luciferase reporter gene qHTS assay in human keratinocytes (AID 1919969); note: nearly all actives have a fitted effect of over 35% in size
[3] = target: Gonadotropin-releasing hormone receptor (Homo sapiens) (UniProt P30968); assay: Human gonadotropin-releasing hormone receptor (GnRHR) small molecule agonists, calcium flux assay in GnRHR-HEK293 cells (AID 1920063); note: nearly all actives have a fitted effect of over 35% in size
Method in brief: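 Fluorescence kinetics (480 nm excitation, 540 nm emission; 3 min, 1 s steps) report calcium mobilisation in human GnRHR-HEK293 cells in agonist mode. Dye incubation: 1 h, 37 C.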

[4] = target: KiSS-1 receptor (Homo sapiens) (UniProt Q969F8); assay: Human kisspeptin (KISS1R) small molecule agonists, calcium flux assay in KISS1R-HEK293 cells (AID 1920064; active = well fitted curve in the direction sought with a large enough effect in the repeat runs; an effect the other way counts as inactive or inconclusive)
Method in brief: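 Measures KISS1R agonism through calcium-sensitive dye fluorescence in stably transfected HEK293 cells, read for 3 min after pin-tool compound delivery; 15-point titrations in triplicate.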

[5] = G protein-coupled receptor (GPCR) small molecule agonists, calcium flux assay: HEK293 wild type cell line counter screen (AID 1920065)
Method in brief: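 Readout: fluorescence at 480 nm excitation/540 nm emission, sampled at 1 s intervals for 3 min. Cells had been cultured 18 h, then dye-loaded 1 h at 37 C before compound or ATP addition.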

[6] = p53 small molecule agonists, cell-based qHTS assay with human liver microsomes (AID 1963577)
Method in brief: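 Fluorescence of the beta-lactamase reporter in p53RE-bla cells, detected with LiveBLAzer substrate (2 h, room temperature, dark), served as the read-out after 16 h compound exposure at 37 C with human liver microsomes and NADPH, each 0.5 mg/mL final.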

[7] = p53 small molecule agonists, cell-based qHTS assay with rat liver microsomes (AID 1963578)
Method in brief: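 Cells carrying a p53 response element–beta-lactamase reporter were plated and rested 5 h, then dosed with compound in DMSO plus rat liver microsomes and NADPH, each at 0.5 mg/mL final. After 16 h at 37 C, LiveBLAzer substrate was added for 2 h.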

[8] = p53 small molecule agonists, cell-based qHTS assay with human liver microsomes: qHTS cell viability counter screen (AID 1963579); note: nearly all actives have a fitted effect of over 45% in size
Method in brief: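 Cytotoxicity counter screen: p53RE-bla, 4,000 cells/well; 5 h settle, 37 C/5% CO2; cpd + HLM 0.5 mg/mL + NADPH 0.5 mg/mL (final); 16 h, 37 C; CellTiter-Glo, 30 min RT, luminescence.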

[9] = p53 small molecule agonists, cell-based qHTS assay with rat liver microsomes: qHTS cell viability counter screen (AID 1963580); note: nearly all actives have a fitted effect of over 45% in size
Method in brief: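 In HCT-116 cells carrying a p53 response element-bla reporter, compounds were metabolically activated in situ by rat liver microsomes with NADPH over 16 h. Cell ATP content then served as the cytotoxicity measure.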

[10] = p53 small molecule agonists, cell-based qHTS assay: qHTS cell viability counter screen (AID 1963581); note: nearly all actives have a fitted effect of over 45% in size
Method in brief: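 In the same plates used for the p53 bla reporter, HCT-116 cells given compounds for 16 h at 37 C received CellTiter-Glo; luminescence was recorded 30 min later at room temperature.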

[11] = p53 small molecule agonists, cell-based qHTS assay (AID 1963582; active = well fitted activation curve with a large enough effect in the signal ratio in the repeat runs, not every such curve was filed as active; the % refers to the signal ratio)
Method in brief: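 Compounds are pin-transferred in DMSO onto p53RE-bla cells and incubated 16 h at 37 C. The B/G FRET beta-lactamase substrate is then applied for 2 h at RT and fluorescence recorded.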

[12] = target: 5-hydroxytryptamine receptor 2A (Homo sapiens) (UniProt P28223); assay: 5-hydroxytryptamine receptor 2A (HTR2A) small molecule antagonists, cell-based qHTS assay (AID 1963586); note: nearly all actives have a fitted effect of over 45% in size
Method in brief: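 Antagonist-mode intracellular calcium assay: DOI (4 nM) added after 5 min compound pre-incubation at room temperature to dye-loaded HTR2A-CHO cells. Fluorescence followed for 3 min, sampled every second.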

[13] = target: 5-hydroxytryptamine receptor 2A (Homo sapiens) (UniProt P28223); assay: 5-hydroxytryptamine receptor 2A (HTR2A) small molecule agonists, cell-based qHTS assay (AID 1963587); note: nearly all actives have a fitted effect of over 30% in size
Method in brief: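 HTR2A-CHO cells, plated 18 h at 37 C/5% CO2, dye-loaded 1 h at 37 C; compounds in DMSO added by pin tool (agonist mode). Intracellular calcium flux read as kinetic fluorescence on FDSS over 2 min at 1 s intervals.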

[14] = target: Muscarinic acetylcholine receptor M1 (Homo sapiens) (UniProt P11229); assay: Cholinergic receptor muscarinic 1 (CHRM1) small molecule antagonists, cell-based qHTS assay (AID 1963588); note: nearly all actives have a fitted effect of over 40% in size; note: potency is the fitted concentration of half-maximal effect
Method in brief: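 CHRM1-CHO calcium-flux assay, antagonist mode. Cells were seeded 18 h, dye-loaded 1 h at 37 C and given compound for 5 min at RT, then acetylcholine was added at 50nM. FDSS fluorescence was read 3 min; 15 concentrations, three runs.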

[15] = target: Muscarinic acetylcholine receptor M1 (Homo sapiens) (UniProt P11229); assay: Cholinergic receptor muscarinic 1 (CHRM1) small molecule agonists, cell-based qHTS assay (AID 1963589); note: nearly all actives have a fitted effect of over 35% in size
Method in brief: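 Each compound was tested at 15 concentrations across three independent runs on dye-loaded CHO cells stably expressing human CHRM1, reading intracellular calcium fluorescence kinetically at 1 sec intervals.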

[16] = cAMP Responsive Elements (CRE) small molecule agonists, cell-based qHTS assay (AID 1963590)
Method in brief: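 Cell line: CRE-bla HEK 293T; medium DMEM/10% dialyzed FBS/0.1 mM NEAA/1 mM pyruvate/25 mM HEPES; 3 h compound exposure; beta-lactamase FRET readout after 2 h substrate loading at RT.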

[17] = target: D(2) dopamine receptor (Homo sapiens) (UniProt P14416); assay: Dopamine D2 receptor (DRD2) small molecule agonists, cell-based qHTS assay (AID 1963594); note: nearly all actives have a fitted effect of over 35% in size
Method in brief: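 HEK293 cells stably expressing DRD2 were cultured 24 h at 37 C, then given Ro20-1724 (0.1 mM final) and compounds for 10 min at room temperature. NKH477 (200nM) was then added for 30 min. cAMP was read by HTRF.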

[18] = target: D(2) dopamine receptor (Homo sapiens) (UniProt P14416); assay: Dopamine D2 receptor (DRD2) small molecule antagonists, cell-based qHTS assay (AID 1963595; active = well fitted inhibition curve with a large enough effect in the signal ratio in the repeat runs, with a control signal flat; the % refers to the signal ratio)
Method in brief: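 Antagonism was scored as restored cAMP in HEK293-DRD2 cells. These cells were stimulated with 200 nM NKH477 and 12 nM quinpirole for 30 min at room temperature, in the presence of 0.1 mM Ro20-1724.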

[19] = cAMP Responsive Elements (CRE) small molecule antagonists, cell-based qHTS assay (AID 1963591; active = well fitted inhibition curve with a large enough effect in the signal ratio in the repeat runs, not every such curve was filed as active; the % refers to the signal ratio)
Method in brief: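 Inhibition of NKH477-driven (0.25 uM final) CRE-beta-lactamase signal in HEK293T cells, 3 h compound exposure at 37 °C, detected by FRET substrate fluorescence.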

[20] = target: Beta-2 adrenergic receptor (Homo sapiens) (UniProt P07550); assay: Adrenergic beta2 receptor (ADRB2) small molecule antagonists, cell-based qHTS assay (AID 1963592); note: series mostly up to about 92 µM; nearly all actives have a fitted effect of over 50% in size
Method in brief: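 Cells (CHO, stable ADRB2 overexpression) incubated 18-20hr at 37C; compounds added from DMSO; agonist mix (1nM isoproterenol, 100uM IBMX, 25uM Ro-20-1724) added; 0.5hr RT; d2-cAMP and anti-cAMP-cryptate added; 1hr RT; 665/615 nm read.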
% is set by controls: 0 for no effect and ±100 for the full control effect.

Chain of Muscarinic acetylcholine receptor M1 (Homo sapiens) (P11229 whole entry, looked up): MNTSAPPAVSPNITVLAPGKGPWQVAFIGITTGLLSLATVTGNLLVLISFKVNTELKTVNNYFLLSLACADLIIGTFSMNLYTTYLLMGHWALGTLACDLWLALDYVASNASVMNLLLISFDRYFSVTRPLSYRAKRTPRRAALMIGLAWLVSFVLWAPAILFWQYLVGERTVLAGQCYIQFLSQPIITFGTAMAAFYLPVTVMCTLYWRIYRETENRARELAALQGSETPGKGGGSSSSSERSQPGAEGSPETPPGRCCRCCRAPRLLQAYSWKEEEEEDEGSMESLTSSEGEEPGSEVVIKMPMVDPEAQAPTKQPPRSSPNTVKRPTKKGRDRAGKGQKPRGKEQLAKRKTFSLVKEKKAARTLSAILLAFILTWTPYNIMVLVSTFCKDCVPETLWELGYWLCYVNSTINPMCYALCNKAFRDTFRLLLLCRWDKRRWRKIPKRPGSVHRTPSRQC
Chain of Gonadotropin-releasing hormone receptor (Homo sapiens) (P30968 whole entry, looked up): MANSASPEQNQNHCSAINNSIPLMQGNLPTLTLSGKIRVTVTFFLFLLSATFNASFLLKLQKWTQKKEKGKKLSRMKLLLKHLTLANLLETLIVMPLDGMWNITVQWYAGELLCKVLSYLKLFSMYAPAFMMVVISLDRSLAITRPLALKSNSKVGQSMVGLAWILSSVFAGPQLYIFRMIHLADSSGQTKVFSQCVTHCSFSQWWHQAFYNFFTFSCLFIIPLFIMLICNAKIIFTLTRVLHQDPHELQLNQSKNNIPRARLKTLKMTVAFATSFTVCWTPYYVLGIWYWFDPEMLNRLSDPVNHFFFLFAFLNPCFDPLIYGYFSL
Chain of Beta-2 adrenergic receptor (Homo sapiens) (P07550 whole entry, looked up): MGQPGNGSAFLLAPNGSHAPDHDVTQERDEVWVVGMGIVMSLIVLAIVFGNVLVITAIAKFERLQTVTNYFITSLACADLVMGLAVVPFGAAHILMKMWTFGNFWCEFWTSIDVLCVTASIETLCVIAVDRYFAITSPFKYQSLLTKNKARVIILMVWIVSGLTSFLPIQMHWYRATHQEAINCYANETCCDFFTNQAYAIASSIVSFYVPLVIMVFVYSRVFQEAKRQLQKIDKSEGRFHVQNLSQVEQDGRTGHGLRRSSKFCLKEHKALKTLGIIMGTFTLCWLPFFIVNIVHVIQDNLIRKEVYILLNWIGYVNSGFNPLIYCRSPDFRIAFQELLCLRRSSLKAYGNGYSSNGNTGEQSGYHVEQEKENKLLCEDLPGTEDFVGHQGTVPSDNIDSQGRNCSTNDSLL
Chain of 5-hydroxytryptamine receptor 2A (Homo sapiens) (P28223 whole entry, looked up): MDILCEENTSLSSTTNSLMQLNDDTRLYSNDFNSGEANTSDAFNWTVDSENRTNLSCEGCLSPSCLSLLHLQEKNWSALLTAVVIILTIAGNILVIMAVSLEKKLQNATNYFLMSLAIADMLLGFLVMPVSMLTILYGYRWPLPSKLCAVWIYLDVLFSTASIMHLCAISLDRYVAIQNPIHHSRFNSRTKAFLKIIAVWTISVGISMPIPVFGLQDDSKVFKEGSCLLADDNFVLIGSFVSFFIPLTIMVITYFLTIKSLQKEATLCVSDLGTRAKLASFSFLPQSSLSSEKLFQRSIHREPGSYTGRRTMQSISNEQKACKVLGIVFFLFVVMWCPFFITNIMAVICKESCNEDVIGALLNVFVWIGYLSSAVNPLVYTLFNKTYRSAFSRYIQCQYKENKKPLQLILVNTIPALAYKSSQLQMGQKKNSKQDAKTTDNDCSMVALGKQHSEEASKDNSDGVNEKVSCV
Chain of D(2) dopamine receptor (Homo sapiens) (P14416 whole entry, looked up): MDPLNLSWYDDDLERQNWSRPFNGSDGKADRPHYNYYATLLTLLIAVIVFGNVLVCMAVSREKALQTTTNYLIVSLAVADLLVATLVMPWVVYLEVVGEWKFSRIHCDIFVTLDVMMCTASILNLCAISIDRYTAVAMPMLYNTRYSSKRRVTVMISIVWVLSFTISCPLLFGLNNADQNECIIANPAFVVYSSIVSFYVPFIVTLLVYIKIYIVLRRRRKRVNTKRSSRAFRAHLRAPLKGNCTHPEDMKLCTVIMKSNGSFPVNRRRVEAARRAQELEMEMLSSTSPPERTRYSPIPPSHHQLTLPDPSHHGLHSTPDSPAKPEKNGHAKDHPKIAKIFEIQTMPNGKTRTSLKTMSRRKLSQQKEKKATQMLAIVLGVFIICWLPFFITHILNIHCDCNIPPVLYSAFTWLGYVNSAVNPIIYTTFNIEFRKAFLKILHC
Chain of KiSS-1 receptor (Homo sapiens) (Q969F8 whole entry, looked up): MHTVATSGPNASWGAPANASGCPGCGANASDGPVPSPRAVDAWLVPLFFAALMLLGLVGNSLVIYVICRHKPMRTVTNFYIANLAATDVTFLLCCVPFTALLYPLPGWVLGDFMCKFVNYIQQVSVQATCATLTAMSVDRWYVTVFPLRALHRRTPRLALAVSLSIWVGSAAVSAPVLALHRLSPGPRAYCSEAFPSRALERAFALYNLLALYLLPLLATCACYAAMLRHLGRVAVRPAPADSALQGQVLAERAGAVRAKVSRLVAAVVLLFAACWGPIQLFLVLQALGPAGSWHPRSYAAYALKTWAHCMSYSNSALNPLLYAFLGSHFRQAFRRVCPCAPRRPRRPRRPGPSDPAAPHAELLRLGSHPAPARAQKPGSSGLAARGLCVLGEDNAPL

Brc1c2ccccc2cc2ccccc12
inactive: Potency [1] | Potency [2] | Potency [3] | outcome [4] | outcome [5] | Potency [6] | Potency [7] | Potency [8] | Potency [9] | Potency [10] | Potency [11] | Potency [12] | Potency [13] | Potency [14] | Potency [15] | Potency [16] | Potency [17] | Potency [18]

CN1CCCN=C1COC(=O)C(O)(c1ccccc1)C1CCCCC1 (stereo not drawn)
active: Potency [14] 11.6 nM
inactive: Potency [1] | Potency [2] | Potency [3] | outcome [4] | outcome [5] | Potency [6] | Potency [7] | Potency [8] | Potency [9] | Potency [10] | Potency [11] | Potency [12] | Potency [13] | Potency [15] | Potency [19] | Potency [20] | Potency [17] | Potency [18]

Cc1ccco1
inactive: Potency [1] | Potency [2] | Potency [3] | outcome [4] | outcome [5] | Potency [6] | Potency [7] | Potency [8] | Potency [9] | Potency [10] | Potency [11] | Potency [12] | Potency [13] | Potency [14] | Potency [15] | Potency [19] | Potency [20] | Potency [17] | Potency [18]

CCCCC(=O)OCC(=O)[C@H]1[C@H](C)C[C@H]2[C@@H]3C[C@H](F)C4=CC(=O)C=C[C@]4(C)[C@@]3(F)[C@@H](O)C[C@@]21C
inactive: Potency [1] | Potency [2] | Potency [3] | outcome [4] | outcome [5] | Potency [6] | Potency [7] | Potency [8] | Potency [9] | Potency [10] | Potency [11] | Potency [12] | Potency [13] | Potency [14] | Potency [15] | Potency [19] | Potency [20] | Potency [17] | Potency [18]

C[C@]12C=CC(=O)C=C1[C@@H](F)C[C@@H]1[C@@H]2[C@@H](O)C[C@@]2(C)[C@H]1CC[C@]2(O)C(=O)CO
inactive: Potency [1] | Potency [2] | Potency [3] | outcome [4] | outcome [5] | Potency [6] | Potency [7] | Potency [8] | Potency [9] | Potency [10] | Potency [11] | Potency [12] | Potency [13] | Potency [14] | Potency [15] | Potency [19] | Potency [20] | Potency [17] | Potency [18]

CCCCCCCCCCCCCCN(C)C
inactive: activity change, negative = cytotoxicity [1] 2.19% [at 19 µM] | activity, positive = activation [2] 2.64% [at 19 µM] | activity change [3] -0.071% [at 11.8 µM, active compounds read high] | activation [4] 2.68% [at 15.8 µM] | activation [5] -0.129% [at 11.8 µM] | activation [6] -0.299% [at 13.5 µM] | activation [7] -1.12% [at 13.6 µM] | activity change, negative = cytotoxicity [8] 6.35% [at 13.5 µM] | activity change, negative = cytotoxicity [9] -0.358% [at 13.5 µM] | activity change, negative = cytotoxicity [10] 1.73% [at 13.5 µM] | activation [11] -0.74% [at 13.5 µM] | activity, negative = inhibition [12] 2.96% [at 12.7 µM] | activation [13] 12% [at 15.9 µM] | activity, negative = inhibition [14] 5.47% [at 12.6 µM] | activation [15] 0.401% [at 15.8 µM] | activity change, negative = inhibition [19] -9.63% [at 18.9 µM] | activity change, negative = inhibition [20] -1.54% [at 19 µM] | activation [17] 0.215% [at 19 µM] | activity change, negative = inhibition [18] -0.238% [at 18.9 µM]
